Compound activity from PubChem BioAssay.
Hits are enriched below; roughly 7.8% of the tested compounds scored in any of these assays.
LASV entry inh – Lassa virus entry inhibition. Lassa virus pseudotype entry inhibition, cell reporter. Potency, µM (highest dose often 37.9 µM), usual class: inhibitors. 1.2% of 300,000 active; calls by dose curve; tested in HEK293 cells; also: nearly all actives have a fitted effect of over 50% in size
HCMV inh – human cytomegalovirus inhibition; HFF cells, HCMV-luciferase reporter, 72 h; hits give low values; activity change, negative = inhibition, % at 57.5 µM; 4.5% of 410,000 active; AID 1259415; in the data active = activity change below about -60%; inconclusive = no clear call, values can overlap the other calls; inactive = above about -39%
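Inhibition of viral replication was scored as loss of reporter luminescence in HFFs infected with HCMV-luciferase (MOI 1 PFU/cell) for 72 h; compounds tested at 2 doses, normalized to buffer and Salinomycin controls.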
HCV inhibitor – HCV inhibition; Huh7.5.1 HCVcc-Cre infection, luciferase reporter, 44 h; Potency, µM (titrated, usually from 41.8 µM), usual class: inhibitors; 3.4% of 340,000 active; AID 651820; active = well fitted inhibition curve with a large enough effect; inconclusive = small, poorly fitted or top-dose-only effect, or another doubt; inactive = no such curve, though single readings can be large or run the other way
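Compounds are dispensed onto cells plated 4 h earlier at 1,000 per well, with HCVcc-Cre virus (about 0.5 moi) added next. Following 44 h of culture, luminescent signal is measured for 15 sec after 15 min with substrate at room temperature.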
VACV Venus inh – vaccinia inhibition (Venus reporter); Vaccinia virus Venus reporter expression, fluorescence; Potency, µM (top dose mostly 36.5 µM), hits mostly inhibitors; 0.46% of 330,000 active; calls by dose curve; tested in A549 cells; also: nearly all actives have a fitted effect of over 30% in size
Marburg entry inh – inhibitors of Marburg virus binding or cell entry; Marburg virus pseudotyped entry inhibition, cell reporter; Potency, µM (top dose mostly 37.8 µM), usual class: inhibitors; 1.8% of 300,000 active; AID 540276; calls by dose curve; tested in HEK293 cells
VACV mCherry inh – vaccinia inhibition (mCherry reporter) | Vaccinia virus mCherry reporter infection, fluorescence | 0.63% of 310,000 active | Potency, µM (top dose mostly 36.5 µM), usual class: inhibitors; calls by dose curve; tested in A549 cells; also: nearly all actives have a fitted effect of over 35% in size
Of the large screens only hits and unclear results are named; the others gave an inactive call.

CCOC(=O)[C@H]1[C@H]2COc3ccc(Cl)cc3[C@@H]2N2C(=O)CN(Cc3ccc(Cl)cc3)C(=O)[C@@]12C	HCMV inh -99 (no result: LASV entry inh, Marburg entry inh)
O=S(=O)(c1ccc(Cl)cc1Cl)N1CCCC1c1cccnc1 (configuration not stated)	none
O=C(Nc1ccc(S(=O)(=O)N2CCOCC2)cc1)c1cc(-c2ccccc2O)n[nH]1	HCMV inh inconclusive (no result: LASV entry inh, Marburg entry inh)
CC(=O)c1c(N2CCCC2)nc(=S)n(-c2ccccc2)c1C	HCMV inh -73.9
CC(C)C(=O)NCC1CCC2(CCN(Cc3ccc(-c4cccc(Cl)c4)o3)CC2)O1 (configuration not stated)	none (no result: LASV entry inh, HCMV inh, HCV inhibitor, Marburg entry inh)
CC1CCN(S(=O)(=O)c2ccc3c(c2)oc(=O)n3CC(=O)NCc2ccc(F)cc2)CC1	HCMV inh -97, VACV Venus inh inconclusive, Marburg entry inh inconclusive (no result: HCV inhibitor)
O[C@H]1CN(Cc2cccs2)[C@@H](c2ccccc2)C[C@@H]1n1cc(-c2ccc(F)cc2)nn1	none (no result: LASV entry inh, HCV inhibitor, Marburg entry inh)
O=c1[nH]c(Nc2ccc3c(c2)OCCO3)nnc1Cc1ccccc1	HCMV inh -73
COc1cccc2ccc(CN3CCC4(CC3)c3ccccc3[C@@H](NC(=O)c3ccccc3)[C@@H]4O)nc12	none (no result: LASV entry inh, HCMV inh, HCV inhibitor, Marburg entry inh)
Cc1ccccc1N(C(=O)c1snc(C(N)=O)c1N)C(C(=O)NCc1ccccc1)c1ccc(O)cc1 (configuration not stated)	LASV entry inh inconclusive, HCV inhibitor 5.6µM, Marburg entry inh inconclusive
Cc1cc(C(=O)Nc2cccc(-c3nc(CNC(=O)c4sc(C)nc4C)c(C)o3)c2)c(C)o1	none (no result: LASV entry inh, HCMV inh, HCV inhibitor, Marburg entry inh)
CCc1ccc(CN(Cc2ccco2)C(=O)c2ccc(OC)cc2)cc1	none (no result: HCV inhibitor)
C=C1CCC[C@]2(C)C[C@H]3OC(=O)C(CNC(CC)CO)[C@H]3CC12 (some centres not stated)	VACV Venus inh 7.1µM, VACV mCherry inh 7.1µM
COc1ccc2c(c1)C(CC(C)=O)N(c1ccc(-c3cccs3)cc1)C(c1ccsc1)=C2 (configuration not stated)	HCMV inh -90 (no result: LASV entry inh, HCV inhibitor, Marburg entry inh)
COc1ccc(-n2nc([N+](=O)[O-])c(=NCc3cccnc3)n2O)cc1	LASV entry inh inconclusive, Marburg entry inh inconclusive
CN(C)S(=O)(=O)N1CCC(Oc2cccc(C(=O)N3CCCCCCC3)c2)CC1	LASV entry inh 11µM, HCV inhibitor inconclusive (no result: HCMV inh)
CCOC(=O)C1CCN(C(=O)COc2cccc(C)c2)CC1	VACV mCherry inh 3.98µM
CN1CCN(c2oc(COc3ccc(-c4ccccc4)cc3)nc2C#N)CC1	HCV inhibitor 5.01µM, Marburg entry inh inconclusive
CCOc1cccc(C2C(C#N)=C(N)Oc3cc(C)[nH]c(=O)c32)c1OCC (configuration not stated)	none (no result: LASV entry inh, VACV Venus inh, VACV mCherry inh)
CCOc1ccc(NC(=O)CSc2nc3ccsc3c(=O)n2C(C)CC)cc1 (configuration not stated)	none (no result: HCV inhibitor, Marburg entry inh)
CCC[C@@H](CN1CCC[C@H]1CN1C(N)=NC[C@H]1CC(C)C)N1C[C@@H]([C@H](C)CC)N(CCCC2CCCC2)C1=N	HCV inhibitor 2.8µM (no result: LASV entry inh, Marburg entry inh)
CCC(C(=O)Nc1ccsc1C(=O)OC)c1ccccc1 (configuration not stated)	HCMV inh -67
COc1ccccc1CNC(=O)CCn1cnc2ccccc2c1=O	none (no result: HCV inhibitor, Marburg entry inh)
Cc1ccc(S(=O)(=O)NCC(=O)NCC2CCCCC2)cc1C	none
CCc1ccc2[nH]c(=O)c(C3C(C#N)=C(N)Oc4c3ccc3cccnc43)cc2c1 (configuration not stated)	HCV inhibitor 11.2µM, Marburg entry inh inconclusive (no result: VACV Venus inh, VACV mCherry inh)
O=C(CCCn1c(=S)[nH]c2cc3c(cc2c1=O)OCO3)N1CCN(c2ccc(Cl)cc2)CC1	LASV entry inh inconclusive, HCMV inh -86, HCV inhibitor 13µM, Marburg entry inh inconclusive (no result: VACV Venus inh, VACV mCherry inh)
CCCCn1c(N)c(N(CCOC)C(=O)c2ccc(N3CCCC3=O)cc2)c(=O)[nH]c1=O	HCMV inh -101 (no result: LASV entry inh, VACV Venus inh, Marburg entry inh, VACV mCherry inh)
O=C(CNC(=O)c1cccc(Br)c1)N/N=C/c1cn[nH]c1-c1ccccc1	LASV entry inh inconclusive, Marburg entry inh inconclusive
CCCCc1nc2cc(C(=O)NCc3cn(C)nc3C)ccc2o1	LASV entry inh inconclusive, HCV inhibitor 13µM
COc1ccc2c(CNC3CCC(C)CC3)c(C(=O)O)n(Cc3ccccc3)c2c1 (configuration not stated)	none (no result: HCV inhibitor, Marburg entry inh)
CCOc1ccc2nc(SCC#N)c(C#N)cc2c1	HCMV inh -68, Marburg entry inh inconclusive (no result: VACV Venus inh, VACV mCherry inh)
OCC[C@@H]1C[C@H](O)[C@@H](O)[C@@]2(OCCc3cc(C(F)(F)F)ccc32)O1	none (no result: LASV entry inh, HCV inhibitor, VACV Venus inh, Marburg entry inh, VACV mCherry inh)
